Experimental data published in PubChem BioAssay (NCI).
The panel holds about 83,000 compounds, 20% with a hit somewhere; the sample as a whole holds those more often.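 Compound tested at a single concentration for 48 hours in 96-well plates; a percent growth value below 10 was scored as active.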 Unmarked numbers belong to inactive results. The source made the active and inactive calls.

What was measured:
Test in all cases: NCI-60 one-dose screen, 48 h (100 = growth as untreated, 0 = no growth, -100 = all killed)
DU-145 prostate = details: 10 µM unless noted
K-562 leukemia = details: 10 µM unless noted
MALME-3M melanoma = details: 10 µM unless noted
MDA-MB-231 breast = details: 10 µM unless noted
SF-268 CNS = details: 10 µM unless noted
SF-295 CNS = details: 10 µM unless noted
SF-539 CNS = details: 10 µM unless noted
UACC-257 melanoma = details: 10 µM
M14 melanoma = details: 10 µM unless noted
RXF 393 renal = details: 10 µM unless noted

SMILES | growth (DU-145 prostate) | growth (K-562 leukemia) | growth (MALME-3M melanoma) | growth (MDA-MB-231 breast) | growth (SF-268 CNS) | growth (SF-295 CNS) | growth (SF-539 CNS) | growth (UACC-257 melanoma) | growth (M14 melanoma) | growth (RXF 393 renal)
COc1cc(CCn2nnc3c(NCCCCO)ncnc32)cc(OC)c1 | 104% | 116% | 111% | 120% | 105% | 105% | 111% | 103% | 90.3% | –
Cc1sc2nc(CSc3nnc(-c4ccco4)o3)[nH]c(=O)c2c1C | 114% | 75.6% | 128% | 106% | 106% | 107% | 122% | – | 122% | 98.3%
COc1cccc(NC(=O)Cn2cc3c(=O)oc4ccccc4c3n2)c1 | 103% | 103% | 103% | 96.6% | 103% | 97.2% | 102% | 101% | 101% | –
CC(=O)Nc1nc(C(=O)N2N=C(C)/C(=C/c3ccc(Cl)cc3)C2=O)cs1 | 103% | 106% | 93.1% | 110% | 96.2% | 98.2% | 107% | 94% | 96.7% | –
COc1cccc(-n2cc(-c3nc(Cl)c4ccccc4n3)nn2)c1 | 107% | 97.9% | 104% | 107% | 105% | 93.2% | 108% | 110% | 106% | –
COc1ccc(/C=C/C(=O)/C=C/c2cc3ccc(Cl)cc3[nH]c2=O)cc1 | 88.2% | 53.2% | 107% | 59.4% | 86.5% | 94.8% | 92% | – | 86.4% | 86.9%
O=C(Nc1ccc(I)cc1)c1cc([N+](=O)[O-])ccc1O | 51.4% | 18.7% | -2.87% (active) | 16.2% | 39.4% | 33.7% | 20.4% | – | 31.3% | 7.47% (active)
C[N+](C)(C)c1ccc(CC2c3ccccc3-c3ccccc32)cc1 | 101% | 70.6% | 74.9% | 74.7% | 42.4% | 79.1% | 25.5% | – | 75.4% | 103%
COc1cc(C2C=C(C)N=C3SC=CN32)cc(OC)c1OC (stereo not given) | 112% | 123% | 104% | 100% | 104% | 108% | 116% | 102% | 107% | –
CN(C)C/C=C/C(=O)Nc1cc2c(Nc3cccc(Cl)c3F)ncnc2cc1OCCOC(F)F | 31.3% | 18.1% | 38.5% | 17.6% | 41.9% | 55.2% | 36.7% | – | 67.5% | 6.09% (active)
O=c1oc2cc(OS(=O)(=O)c3ccc(F)cc3)ccc2c2c1CCCCC2 | 78.7% | 31.6% | 83.5% | 90.5% | 86.8% | 63.4% | 78.6% | 62.1% | 69.4% | –
c1ccc(CCn2nnc3c(Nc4ccc(N5CCOCC5)cc4)ncnc32)cc1 | 105% | 27.1% | 69.2% | 78.4% | 107% | 94.1% | 82.2% | 68.6% | 44% | –
O=C(Nc1cccc(Cl)c1)c1cc([N+](=O)[O-])ccc1O | 73.2% | 27.7% | 22% | 38% | 65% | 58.8% | 32.2% | – | 54.9% | 46.2%
C=C1C(=O)O[C@H]2[C@H]1CC/C(COC(=O)NCc1ccc(OC)cc1)=C\CC[C@@]1(C)O[C@@H]21 | 33.5% | 14% | 98.3% | 60.9% | 55.5% | 96.2% | 50.2% | – | 32.9% | 15%
Cc1cc(Nc2nc(C(=O)Nc3ccccc3)nc3ccccc23)n[nH]1 | 66.2% | 48.7% | 61.5% | 85.4% | 71% | 53.9% | 78.7% | 83% | 50.9% | –
COc1ccc(C2CC(c3cccs3)=NN2c2ccc(S(=O)(=O)NC(=O)Nc3ccc(C)cc3)cc2)cc1 (stereo not given) | 102% | 114% | 40.6% | 117% | 95.6% | 100% | 98.3% | 40.9% | 58.4% | –
Cc1cc(Nc2nc(-c3ccc(F)cc3)nc3ccccc23)n[nH]1 | 77.1% | 36.6% | 57% | 78.7% | 63.3% | 64.4% | 66.6% | 47.2% | 53.5% | –
CC(=O)Nc1ccc2c(c1)/C(=C\C=C/c1ccc([N+](C)(C)C)cc1)c1ccccc1-2 | 73% | 49.5% | 86.5% | 63.7% | 48.6% | 46.5% | 42.4% | – | 71.5% | 99.1%
COc1ccccc1OCC(=O)Nc1sc2c(c1C(N)=O)CCC2 | 58.4% | 52.5% | 91.9% | 92.1% | 43.7% | 15.2% | 59.6% | – | 66.4% | 48.1%
COc1cc(OC)cc(-c2n[nH]nc2-c2ccc3c(c2)OCO3)c1 | 25.1% | 16.7% | 67.7% | 18.9% | 52% | 1.21% (active) | -31% (active) | 71.4% | 14.5% | –
CC1=CNNc2c3ncnc-3ncn21 | 104% | 101% | 102% | 103% | 103% | 103% | 101% | 109% | 108% | –
Cc1oc2ncnc(Nc3ccccc3)c2c1C(=O)NCCO | 105% | 29.4% | 107% | 75% | 99.8% | 100% | 88.6% | – | 106% | 104%
Cc1cc(C)c2c(=O)[nH]c(SCC(=O)Nc3cccc(S(=O)(=O)N(C)C)c3)nc2n1 | 101% | 94.1% | 95.8% | 87.6% | 114% | 139% | 97.3% | – | 100% | 58.4%
Cc1c(C2=NNC(c3ccc4c(c3)OCO4)C2)[n+]([O-])c2ccccc2[n+]1[O-] (stereo not given) | 103% | 91.2% | 154% | 102% | 114% | 105% | 96.2% | – | 99.6% | 96.4%
Cc1cc(NC(=O)COC(=O)c2sc3cc(F)ccc3c2Cl)no1 | 116% | 111% | 100% | 98.6% | 120% | 112% | 105% | – | 102% | 32.6%
COc1cc2c(cc1OCCCCn1c(-c3cc(=O)c4ccccc4o3)nc3ccccc31)N=C[C@@H]1CCCN1C2=O | 118% | 72.3% | 109% | 87.7% | 107% | 113% | 118% | – | 105% | 51.3%
O=C(O)c1ccc(-n2cc(CNc3ccc(C(F)(F)F)cc3)c(-c3ccccc3)n2)cc1 | 95.9% | 80.6% | 91.3% | 102% | 91.4% | 75% | 99.9% | – | 89% | 99.4%
COC(=O)CCCCCN=Cc1c(O)c(O)c(C(C)C)c2cc(C)c(-c3c(C)cc4c(C(C)C)c(O)c(O)c(C=NCCCCCC(=O)OC)c4c3O)c(O)c12 | 23% | 9.57% (active) | 44.4% | 11.9% | 25.6% | 9.3% (active) | 23.7% | – | 18.6% | 29.2%
CN(C)c1nc(N)c(N=O)c(N)n1 | 113% | 103% | 118% | 108% | 110% | 127% | 110% | – | 111% | 118%
CC(Cc1nnc(SCC(=O)Nc2ccc(I)cc2)n1N)c1ccccc1 (stereo not given) | 94.5% | 87.1% | 108% | 81.8% | 102% | 127% | 94.3% | – | 95.3% | 53.7%
